# In PubChem BioAssay AID504725 (Broad Institute, 2011):
# Measured potencies and affinities stand elsewhere. The source made the active and inactive calls. How the calls were made is not given here.
# Target: KSHV LANA C-terminal domain (residues 932-1162) binding to LBS DNA (UniProt O40947)
# Assay: KSHV LANA DNA-binding disruption – biochemical, fluorescence polarization, cherry-picked samples, dose response (AID 504725)
# Settings: MBP-C-LANA / FAM-LBS DNA fluorescence polarization, percent change from plate compound-well median; series mostly up to 35 µM; activity change, negative = inhibition: at the top concentration
row,SMILES,"activity change, negative = inhibition"
1,O=C(NCCN1CCN(C(=O)c2cccs2)CC1)c1cccs1,0.287% (inactive)
2,CSC(=NS(=O)(=O)c1ccc(N)cc1)NS(=O)(=O)c1cccs1,-0.26% (inactive)
3,NC(=S)COc1ccccc1,3.96% (inactive)
4,CSCCC(NC(=O)c1ccccc1Cl)C(=O)N1CCCC(C)C1 (stereo not drawn),0.532% (inactive)
5,O=C(NCC1CCCO1)c1cccc(S(=O)(=O)N(Cc2ccccc2)c2ccccc2)c1 (stereo not drawn),2.67% (inactive)
6,COc1cccc(OCCNc2ccc([N+](=O)[O-])cn2)c1,2.33% (inactive)
7,O=C(CCn1c(=S)oc2ccccc21)N1CCN(c2ccc(F)cc2)CC1,1.94% (inactive)
8,CCc1ccc(N2CC(C(=O)OCC(=O)N(CC)c3c(N)n(Cc4ccccc4)c(=O)[nH]c3=O)CC2=O)cc1 (stereo not drawn),-2.35% (inactive)
9,CC(C)N(C(=S)Nc1cccnc1)c1ccccc1,-1.45% (inactive)
10,COc1ccccc1CNC(=O)CCS(=O)(=O)c1cccs1,0.006% (inactive)
11,CC1CC(C)(C)NC(=S)N1CC(=O)N(C)Cc1ccccc1 (stereo not drawn),-0.507% (inactive)
12,Cc1ccc(NC(=O)CN2C(=O)N/C(=C/c3cc(C)n(-c4ccc(C(=O)O)cc4)c3C)C2=O)cc1,-8.71% (inactive)
13,Cc1c(N)cc(S(=O)(=O)O)cc1NC(=O)c1cccc([N+](=O)[O-])c1,-8.5% (inactive)
14,COc1cc(SC)ccc1C(=O)OCC(=O)N1CCN(C(C)=O)CC1,-8.66% (inactive)
15,Cc1ccc(C(=O)CCC(=O)Nc2ncccc2C)cc1,2.21% (inactive)
16,CCOC(=O)N1CCN(C(=S)NC(=O)c2cccc(OC)c2)CC1,-2.68% (inactive)
17,COc1cccc(NC(=S)N2CCN(C(c3ccccc3)c3ccccc3)CC2)c1,4.03% (inactive)
18,COc1ccc(-c2n[nH]c(=S)n2-c2ccc(C)cc2)cc1,2.28% (inactive)
19,O=c1[nH][nH]cc1C=Nc1ccc(Cl)cc1Cl,0.414% (inactive)

row,SMILES,"activity change, negative = inhibition"
1,O=C(NCCCO)c1ccc2nc(-c3ccco3)c(-c3ccco3)nc2c1,-18% (inactive)
2,O=C(O)C(c1ccccc1)N1C(=O)/C(=C\c2ccc(-c3cccc(Cl)c3)o2)SC1=S (stereo not drawn),-13.5% (inactive)
3,CCSc1nnc(Cc2cc(=O)[nH]c(=O)[nH]2)n1-c1ccc(F)cc1,-1.06% (inactive)
4,CCc1noc(C)c1C(=O)NCCc1c[nH]c2ccccc12,2.9% (inactive)
5,CCN(CC)C(=S)SC1CCCCN(C(=O)c2ccccc2)C1=O (stereo not drawn),0.524% (inactive)
6,CC1CCCN(C(=O)C(=O)c2cn(CC(=O)N3CCCCCC3)c3ccccc23)C1 (stereo not drawn),-6.83% (inactive)
7,C=C1c2cccc(O)c2C(O)=C2C(=O)[C@]3(O)C(O)=C(C(N)=O)C(=O)[C@@H](N(C)C)[C@@H]3[C@@H](O)[C@H]12,-11.7% (inactive)
8,Cc1ccc(NC(=O)c2ccc(Cl)c(S(=O)(=O)N3CCc4ccccc43)c2)nc1,-5.6% (inactive)
9,O=C(OCc1ccccc1)N1C=CC2CC1c1c(Cl)cccc12 (stereo not drawn),0.553% (inactive)
10,CCn1c(-c2ccc([N+](=O)[O-])cc2)n[nH]c1=S,4.45% (inactive)
11,CCN(CC)S(=O)(=O)N1CCN(S(=O)(=O)N2CCOCC2)CC1,-1.93% (inactive)
12,COc1ccc(NS(=O)(=O)c2ccc(C)c(C(=O)N(C)Cc3ccc(OC)cc3OC)c2)cc1,0.772% (inactive)
13,CC(C(=O)Nc1ccccc1)N1C(=O)c2ccccc2C1=O (stereo not drawn),-1.14% (inactive)
14,O=C(O)/C=C/C(=O)Nc1ccc(Cc2ccc(NC(=O)/C=C/C(=O)O)cc2)cc1,-3.86% (inactive)
15,O=C(NCc1cccnc1)C(=O)C1C(=O)Nc2ccccc21 (stereo not drawn),1.28% (inactive)
16,CCc1sc(C(=O)NNC(=O)CNC(=O)c2ccccc2F)cc1C,-2.7% (inactive)
17,CCOC(=O)C1(Cc2cccc(F)c2)CCN(Cc2c(C)nn(CC)c2C)CC1,-0.116% (inactive)
18,O=C(OCC(=O)N1N=C(c2ccc(Cl)cc2)CC1c1ccco1)c1cccnc1 (stereo not drawn),-0.003% (inactive)
19,CCN(C(=O)COC(=O)c1nc2nc(C)cc(C)n2n1)C1CCCCC1,0.538% (inactive)
